# Measured values reported in PubChem BioAssay (NCATS).
# “And” between values parts separate entries of the source, which are not always exact repeats. Identical values can stand only once. Records with an inconclusive call do not appear. Entries that show only a call come without a potency. Unmarked numbers belong to inactive results. The source made the active and inactive calls. Calls follow the shape of the dose curve; as a rule, active = well fitted curve in the direction sought with a large enough effect; inconclusive = small, poorly fitted or top-dose-only effect, or another doubt; inactive = no such curve, though single readings can be large; an effect the other way counts as inactive or inconclusive.
# Experiments:
# [1] = biological target: Cellular tumor antigen p53 (Homo sapiens) (UniProt P04637); assay: Primary qHTS for small molecule compounds that upregulate eGFP-tagged delta133p53alpha (in N-terminal) cells. (AID 2060322); conditions: NCI-H358 eGFP-delta133p53alpha fluorescence, 24 h; activation: stronger effect = higher value; also: nearly all actives have a fitted effect of over 75% in size; also: potency is read from the fitted curve at half-maximal effect;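 as to activation: cells pre-induced with doxycycline then dosed without doxycycline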
# Summary of the method: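 NCI-H358 cells pre-induced 24 h with 10 ng/ml doxycycline for eGFP-delta133p53alpha, plated dox-free and exposed 24 h at 37C to titrated compounds. Fixed, Hoechst-stained; gated GFP peak intensity by laser scanning cytometry, normalized to DMSO (0%) and 57.5 uM 5-azacytidine (100%).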
# [2] = biological target: Aldehyde dehydrogenase, mitochondrial (Homo sapiens) (UniProt P05091); assay: qHTS for Inhibitors of the Aldehyde Dehydrogenase Family (ALDH2) Primary screen (AID 2061308); conditions: ALDH2 enzyme inhibition qHTS, 1536-well; series mostly up to 56 µM; also: nearly all actives have a fitted effect of over 55% in size; also: potency is read from the fitted curve at half-maximal effect
# [3] = biological target: Retinaldehyde dehydrogenase 3 (Homo sapiens) (UniProt P47895); assay: qHTS for Inhibitors of the Aldehyde Dehydrogenase Family (ALDH1A3) Validation screen (AID 2061312); conditions: ALDH1A3 enzyme inhibition qHTS validation, fluorescence; series mostly up to 84.7 µM; also: nearly all actives have a fitted effect of over 45% in size
# [4] = biological target: Retinaldehyde dehydrogenase 3 (Homo sapiens) (UniProt P47895); assay: qHTS for Inhibitors of the Aldehyde Dehydrogenase Family (ALDH1A3) Primary screen (AID 2061315); conditions: ALDH inhibition qHTS; series mostly up to 56 µM
# [5] = BET inhibitor-based combinations targeting novel dependencies in MECOM-rearranged (r) AML: OCI-AML3 cell line (AID 2202232); conditions: CellTiter-Glo luminescence, 48 h; Potency: OCI-AML3 viability; series mostly up to 46 µM; also: nearly all actives have a fitted effect of over 35% in size; also: potency is read from the fitted curve at half-maximal effect
# Summary of the method: (§1)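 Luminescent ATP readout (CellTiter-Glo) after 48 hr drug exposure gives viability. Curves span 11 concentrations and are normalized to DMSO and empty wells. Activity is reported as area under the curve and its Z-transform within each cell line.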
# [6] = BET inhibitor-based combinations targeting novel dependencies in MECOM-rearranged (r) AML: MV-4-11 cell line (AID 2202233); conditions: MV-4-11 AML viability, CellTiter-Glo luminescence, 48 h; series mostly up to 46 µM; also: nearly all actives have a fitted effect of over 45% in size; also: potency is read from the fitted curve at half-maximal effect
# Summary of the method: (§2)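 Luminescent ATP readout (CellTiter-Glo, 15 min at room temperature) after 48 hr drug exposure gave viability. Dose-response curves, normalized to DMSO and empty-well controls, were summarized as area under the curve and its mean-centred Z-score.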
# [7] = BET inhibitor-based combinations targeting novel dependencies in MECOM-rearranged (r) AML: AML-191 cell line (AID 2202236; also: nearly all actives have a fitted effect of over 35% in size; also: potency is read from the fitted curve at half-maximal effect); conditions: AML-191 viability, CellTiter-Glo luminescence, 48 h; series mostly up to 46 µM
# Summary of the method: as §1
# [8] = BET inhibitor-based combinations targeting novel dependencies in MECOM-rearranged (r) AML: AML-194 cell line (AID 2202237; also: nearly all actives have a fitted effect of over 40% in size; also: potency is read from the fitted curve at half-maximal effect); conditions: AML-194 (MECOM-r AML) viability, CellTiter-Glo, 48 h; series mostly up to 46 µM
# Summary of the method: as §1
# [9] = BET inhibitor-based combinations targeting novel dependencies in MECOM-rearranged (r) AML: HNT-34 cell line (AID 2202234); conditions: HNT-34 AML viability, CellTiter-Glo luminescence, 48 h; series mostly up to 46 µM; also: nearly all actives have a fitted effect of over 35% in size; also: potency is read from the fitted curve at half-maximal effect
# Summary of the method: as §2
# [10] = BET inhibitor-based combinations targeting novel dependencies in MECOM-rearranged (r) AML: UCSD-AML1 cell line (AID 2202235); conditions: UCSD-AML1 AML cells viability, CellTiter-Glo, 48 h; series mostly up to 46 µM; also: nearly all actives have a fitted effect of over 40% in size; also: potency is read from the fitted curve at half-maximal effect
# Summary of the method: as §2
# [11] = biological target: Retinal dehydrogenase 2 (Homo sapiens) (UniProt O94788); assay: qHTS for Inhibitors of the Aldehyde Dehydrogenase Family (ALDH1A2) Confirmation screens (AID 2061314); conditions: ALDH1A2 enzyme inhibition qHTS confirmation; series mostly up to 45.9 µM; also: nearly all actives have a fitted effect of over 65% in size; also: potency is read from the fitted curve at half-maximal effect
# [12] = BET inhibitor-based combinations targeting novel dependencies in MECOM-rearranged (r) AML: SET-2 cell line (AID 2202231); conditions: SET-2 AML cells viability, CellTiter-Glo luminescence, 48 h; viability: stronger effect = lower value, concentration not given here; also: nearly all actives have a fitted effect of over 35% in size; also: potency is read from the fitted curve at half-maximal effect
# Summary of the method: as §1
# [13] = biological target: Aldehyde dehydrogenase 1A1 (Homo sapiens) (UniProt P00352); assay: qHTS for Inhibitors of the Aldehyde Dehydrogenase Family (ALDH1A1) Confirmatory screens (AID 2061316); conditions: ALDH inhibition qHTS; series mostly up to 47.3 µM; also: potency is read from the fitted curve at half-maximal effect; nearly all actives have a fitted effect of over 65% in size
# Chain of Cellular tumor antigen p53 (Homo sapiens) (P04637 whole entry, looked up): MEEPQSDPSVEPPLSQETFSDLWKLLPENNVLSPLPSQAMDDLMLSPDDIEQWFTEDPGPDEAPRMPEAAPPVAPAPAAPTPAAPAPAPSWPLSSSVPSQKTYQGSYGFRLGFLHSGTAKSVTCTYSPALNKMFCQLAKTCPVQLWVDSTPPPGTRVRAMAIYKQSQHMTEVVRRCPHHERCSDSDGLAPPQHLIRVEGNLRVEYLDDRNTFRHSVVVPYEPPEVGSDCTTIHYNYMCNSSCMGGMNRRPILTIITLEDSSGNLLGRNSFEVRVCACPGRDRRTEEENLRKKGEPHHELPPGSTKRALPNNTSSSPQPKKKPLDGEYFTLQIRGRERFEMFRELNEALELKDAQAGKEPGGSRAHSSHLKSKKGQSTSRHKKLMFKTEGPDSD
smiles,measurement,setting,value
COc1cc(OC)c2c(=O)[nH]c(-c3cc(C)c(OCCO)c(C)c3)nc2c1,activation,[1],-0.477%
same,Potency,[2],inactive
same,Potency,[3],inactive
same,Potency,[4],inactive
same,Potency,[5],14.8 µM (active)
same,Potency,[6],16.6 µM (active)
same,Potency,[7],16.6 µM (active)
same,Potency,[8],20.9 µM (active)
CC#C[C@@H](CC(=O)O)c1ccc(OCc2cccc(-c3ccc(C(F)(F)F)cc3)c2)cc1,activation,[1],-17.2%
same,Potency,[2],inactive
same,Potency,[3],inactive
same,Potency,[4],inactive
same,Potency,[9],inactive
same,Potency,[10],inactive
same,Potency,[7],20.9 µM (active)
Cc1nc(Nc2ncc(C(=O)Nc3c(C)cccc3Cl)s2)cc(N2CCN(CCO)CC2)n1,Potency,[1],9.53 µM (active)
same,Potency,[2],inactive
same,Potency,[3],inactive
same,Potency,[4],inactive
same,Potency,[5],13.2 µM (active)
same,Potency,[6],13.2 µM (active)
same,Potency,[10],7.42 µM (active)
same,Potency,[7],14.8 µM (active)
same,Potency,[8],11.8 µM (active)
CN1CCC(COc2cnc(-c3cccc(Cn4nc(-c5cccc(C#N)c5)ccc4=O)c3)nc2)CC1,activation,[1],-3.12% and 9.55%
same,Potency,[2],inactive
same,Potency,[3],inactive
same,Potency,[4],inactive
same,Potency,[6],5.9 µM (active)
same,Potency,[9],inactive
same,Potency,[10],inactive
same,Potency,[7],inactive
CCC1=C(C)CN(C(=O)NCCc2ccc(S(=O)(=O)NC(=O)NC3CCC(C)CC3)cc2)C1=O (configuration not stated),activation,[1],-11% and 10.7% and 1.91%
same,Potency,[2],inactive
same,Potency,[3],inactive
same,Potency,[4],inactive
same,Potency,[6],inactive
same,Potency,[9],inactive
same,Potency,[10],inactive
same,Potency,[7],inactive
same,Potency,[8],inactive
CNCc1ccc(-c2[nH]c3cc(F)cc4c3c2CCNC4=O)cc1,activation,[1],35.7%
same,Potency,[2],inactive
same,Potency,[3],inactive
same,Potency,[6],11.8 µM (active)
COC1CCN(C(=O)c2cc(Cc3n[nH]c(=O)c4ccccc34)ccc2F)CC1,activation,[1],4.47%
same,Potency,[2],inactive
same,Potency,[3],inactive
same,Potency,[4],inactive
same,Potency,[6],16.6 µM (active)
Cn1c(CNc2ccc(C(=N)N)cc2)nc2cc(C(=O)N(CCC(=O)O)c3ccccn3)ccc21,activation,[1],22.7% and -0.477%
same,Potency,[2],inactive
same,Potency,[3],inactive
same,Potency,[4],inactive
same,viability (% of control),[5],119% [at 0.315 µM]
same,"viability, % of control",[6],133% [at 0.315 µM]
same,viability (% of control),[9],104% [at 0.315 µM]
same,viability (% of control),[7],101% [at 0.315 µM]
same,viability (% of control),[8],118% [at 0.315 µM]
O=C(Nc1cccnn1)N1CCC(=Cc2cccc(Oc3ccc(C(F)(F)F)cn3)c2)CC1,activation,[1],-1.43%
same,Potency,[2],inactive
same,Potency,[3],inactive
same,Potency,[4],inactive
same,Potency,[7],18.6 µM (active)
same,Potency,[8],18.6 µM (active)
CCCc1cc(C)[nH]c(=O)c1CNC(=O)c1cc(-c2ccnc(N3CCN(C)CC3)c2)cc2c1cnn2C(C)C,activation,[1],-12.3%
same,Potency,[2],inactive
same,Potency,[3],inactive
same,Potency,[4],inactive
same,Potency,[6],23.5 µM (active)
O=C(Nc1cccnc1)N1CCC(Cc2cccc(Oc3ccc(C(F)(F)F)cn3)c2)CC1,activation,[1],-5.98% and -11%
same,Potency,[2],inactive
same,Potency,[3],inactive
same,Potency,[4],inactive
same,Potency,[6],5.9 µM (active)
same,Potency,[10],26.3 µM (active)
same,Potency,[7],20.9 µM (active)
CCNC(=O)c1noc(-c2cc(C(C)C)c(O)cc2O)c1-c1ccc(CN2CCOCC2)cc1,activation,[1],-2.59% and -6.68%
same,Potency,[2],inactive
same,Potency,[3],inactive
same,Potency,[4],inactive
same,Potency,[10],0.0166 µM (active)
CC(C)c1cc(-c2n[nH]c(=O)n2-c2ccc3c(ccn3C)c2)c(O)cc1O,activation,[1],-0.957% and -3.82%
same,Potency,[2],inactive
same,Potency,[3],inactive
same,Potency,[4],inactive
same,Potency,[6],0.0235 µM (active)
same,Potency,[10],0.0468 µM (active)
CC(C)=CCc1cc2c(cc1O)OC[C@H]1c3ccc(O)cc3O[C@@H]21,activation,[1],-3.82%
same,Potency,[2],inactive
same,Potency,[4],inactive
N#Cc1c(O)c2c(-c3ccc(-c4ccccc4O)cc3)csc2[nH]c1=O,activation,[1],4.35% and -11.5%
same,Potency,[2],17.8 µM (active)
same,Potency,[11],12.7 µM (active)
same,Potency,[4],inactive
same,viability,[12],120%
same,Potency,[5],inactive
same,Potency,[6],inactive
same,Potency,[9],inactive
same,Potency,[10],inactive
same,Potency,[7],inactive
same,Potency,[8],inactive
CNC(=O)c1ccc2c(C(=Nc3cccc(CN(C)C)c3)c3ccccc3)c(O)[nH]c2c1,activation,[1],-0.477%
same,Potency,[2],inactive
same,Potency,[3],inactive
same,Potency,[6],1.66 µM (active)
same,Potency,[10],inactive
O=S(=O)(c1ccccc1)c1cnc2c(N3CCNCC3)cccc2c1,activation,[1],27%
same,Potency,[2],inactive
same,Potency,[4],inactive
COCC1OC(OC(C)(C)C2CCC3(C)C=C(C4CCC5C4(C)CC(O)C4OC(C(C)(C)O)CCC45C)CCC3O2)C(NC(C)=O)C(O)C1O (configuration not stated),activation,[1],5.34%
same,Potency,[2],inactive
same,Potency,[4],inactive
C=CC(C)(C)O[C@@H]1O[C@H](CO[C@@H]2OC[C@](O)(CO)[C@H]2O)[C@@H](O)[C@H](O)[C@H]1O,activation,[1],-18.3%
same,Potency,[2],inactive
same,Potency,[4],inactive
O=C1NC(=O)C(c2cnc3ccccn23)=C1c1cn2c3c(cccc13)CN(C(=O)N1CCOCC1)CC2,Potency,[1],23.9 µM (active)
same,Potency,[2],inactive
same,Potency,[11],inactive
same,Potency,[13],12.7 µM (active)
same,Potency,[12],0.118 µM (active)
same,Potency,[5],3.32 µM (active)
same,Potency,[6],0.0934 µM (active)
same,Potency,[9],0.118 µM (active)
same,Potency,[10],1.05 µM (active)
same,Potency,[7],0.525 µM (active)
same,Potency,[8],2.35 µM (active)
